# Data taken from PubChem BioAssay AID1159580 (chemical genetic matrix, 2015).
# In all, about 5,500 compounds went through this assay and about 2,000 (36%) were called active. About 18% were inconclusive and are not listed. The list shows a part of the results. A number with no mark means an inactive call. Rule as the data show it: active = normalized growth mostly below about 0.91 (no sharp cut-off); inconclusive = no clear call, values can overlap the other calls; inactive = mostly above about 0.92.
# Assay: chemical genetic growth profiling, strain panel (AID 1159580);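 also: tested at 20 µM; growth read once vehicle control cultures reached saturation at 30 °C; 1 = growth at the plate median or of vehicle wells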
# Conditions: S. cerevisiae deletion strains, growth OD
# [1] = locus YAL040C, strain CLN3, stronger effect = lower value
# [2] = locus YCL061C, strain MRC1 (second series), stronger effect = lower value
# [3] = locus YDR150W, strain NUM1, stronger effect = lower value
# [4] = locus YDR363W, strain ESC2, stronger effect = lower value
# [5] = locus YER002W, strain NOP16, stronger effect = lower value
# [6] = locus YNL175C, strain NOP13, stronger effect = lower value
# [7] = locus YNL197C, strain WHI3, stronger effect = lower value
# [8] = locus YNL224C, strain SQS1, stronger effect = lower value
# [9] = locus YOR083W, strain WHI5 (second series), stronger effect = lower value
structure (smiles),measurement,setting,value
S=c1[nH]nc(Nc2ccc(I)cc2)s1,normalized growth,"locus YAR019C, strain CDC15, stronger effect = lower value",0.839 (active)
same,normalized growth,"locus YBL105C, strain PKC1, stronger effect = lower value",0.874 (active)
same,normalized growth,"locus YBR135W, strain CKS1, stronger effect = lower value",0.881 (active)
same,normalized growth,"locus YBR136W, strain MEC1, stronger effect = lower value",0.871 (active)
same,normalized growth,"locus YBR160W, strain CDC28, stronger effect = lower value",0.885 (active)
same,normalized growth,"locus YDL017W, strain CDC7, stronger effect = lower value",0.873 (active)
same,normalized growth,"locus YDL028C, strain MPS1, stronger effect = lower value",0.873 (active)
same,normalized growth,"locus YDL101C, strain DUN1, stronger effect = lower value",0.917
same,normalized growth,"locus YDL108W, strain KIN28, stronger effect = lower value",0.868 (active)
same,normalized growth,"locus YDL132W, strain cdc53, stronger effect = lower value",0.904
same,normalized growth,"locus YDL214C, strain PRR2, stronger effect = lower value",0.722
same,normalized growth,"locus YDR052C, strain DBF4, stronger effect = lower value",0.874 (active)
same,normalized growth,"locus YDR054C, strain cdc34, stronger effect = lower value",0.912
same,normalized growth,"locus YDR226W, strain ADK1, stronger effect = lower value",0.878 (active)
same,normalized growth,"locus YDR477W, strain SNF1, stronger effect = lower value",0.644 (active)
same,normalized growth,"locus YER123W, strain YCK3, stronger effect = lower value",0.504 (active)
same,normalized growth,"locus YER133W, strain GLC7, stronger effect = lower value",0.607 (active)
same,normalized growth,"locus YFL009W, strain cdc4, stronger effect = lower value",0.845 (active)
same,normalized growth,"locus YFL029C, strain CAK1, stronger effect = lower value",0.814 (active)
same,normalized growth,"locus YFR003C, strain YPI1, stronger effect = lower value",0.869 (active)
same,normalized growth,"locus YFR019W, strain FAB1, stronger effect = lower value",0.813
same,normalized growth,"locus YFR028C, strain CDC14, stronger effect = lower value",0.871 (active)
same,normalized growth,"locus YGR040W, strain KSS1, stronger effect = lower value",0.658 (active)
same,normalized growth,"locus YGR052W, strain FMP48, stronger effect = lower value",0.744
same,normalized growth,"locus YGR092W, strain DBF2, stronger effect = lower value",0.326 (active)
same,normalized growth,"locus YHR030C, strain SLT2, stronger effect = lower value",0.279 (active)
same,normalized growth,"locus YHR079C, strain IRE1, stronger effect = lower value",0.362 (active)
same,normalized growth,"locus YHR082C, strain KSP1, stronger effect = lower value",0.653
same,normalized growth,"locus YHR205W, strain SCH9, stronger effect = lower value",0.821
same,normalized growth,"locus YIL147C, strain SLN1, stronger effect = lower value",0.866 (active)
same,normalized growth,"locus YJL095W, strain BCK1, stronger effect = lower value",0.396 (active)
same,normalized growth,"locus YJL128C, strain PBS2, stronger effect = lower value",0.882
same,normalized growth,"locus YJL157C, strain FAR1, stronger effect = lower value",0.699 (active)
same,normalized growth,"locus YJR016C, strain ILV3, stronger effect = lower value",0.85 (active)
same,normalized growth,"locus YJR066W, strain TOR1 (second series), stronger effect = lower value",0.14 (active)
same,normalized growth,"locus YJR066W, strain TOR1, stronger effect = lower value",0.462 (active)
same,normalized growth,"locus YKL048C, strain ELM1, stronger effect = lower value",0.857
same,normalized growth,"locus YKL067W, strain YNK1, stronger effect = lower value",0.746
same,normalized growth,"locus YKL101W, strain HSL1, stronger effect = lower value",0.77
same,normalized growth,"locus YKL193C, strain SDS22, stronger effect = lower value",0.849 (active)
same,normalized growth,"locus YKL203C, strain TOR2, stronger effect = lower value",0.648 (active)
same,normalized growth,"locus YLR113W, strain HOG1, stronger effect = lower value",0.51 (active)
same,normalized growth,"locus YLR133W, strain CKI1, stronger effect = lower value",0.745
same,normalized growth,"locus YLR403W, strain SFP1, stronger effect = lower value",0.566 (active)
same,normalized growth,"locus YML070W, strain DAK1, stronger effect = lower value",0.676 (active)
same,normalized growth,"locus YMR001C, strain CDC5, stronger effect = lower value",0.85 (active)
same,normalized growth,"locus YMR205C, strain PFK2 (second series), stronger effect = lower value",0.743 (active)
same,normalized growth,"locus YMR277W, strain FCP1, stronger effect = lower value",0.863 (active)
same,normalized growth,"locus YNL006W, strain LST8, stronger effect = lower value",0.87 (active)
same,normalized growth,"locus YNL020C, strain ARK1, stronger effect = lower value",0.71 (active)
same,normalized growth,"locus YNL161W, strain CBK1, stronger effect = lower value",0.87 (active)
same,normalized growth,"locus YNL183C, strain NPR1, stronger effect = lower value",0.516 (active)
same,normalized growth,"locus YNL207W, strain RIO2, stronger effect = lower value",0.818 (active)
same,normalized growth,"locus YNL222W, strain SSU72, stronger effect = lower value",0.864 (active)
same,normalized growth,"locus YNL307C, strain MCK1 (second series), stronger effect = lower value",0.701
same,normalized growth,"locus YOL078W, strain AVO1, stronger effect = lower value",0.847 (active)
same,normalized growth,"locus YOL136C, strain PFK27, stronger effect = lower value",0.651 (active)
same,normalized growth,"locus YOR061W, strain CKA2, stronger effect = lower value",0.755
same,normalized growth,"locus YOR119C, strain RIO1, stronger effect = lower value",0.61 (active)
same,normalized growth,"locus YOR231W, strain MKK1, stronger effect = lower value",0.447 (active)
same,normalized growth,"locus YOR329C, strain SCD5, stronger effect = lower value",0.847 (active)
same,normalized growth,"locus YPL031C, strain PHO85, stronger effect = lower value",0.495 (active)
same,normalized growth,"locus YPL153C, strain RAD53, stronger effect = lower value",0.512 (active)
same,normalized growth,"locus YPL204W, strain HRR25, stronger effect = lower value",0.486 (active)
same,normalized growth,"locus YPL209C, strain IPL1, stronger effect = lower value",0.85 (active)
same,normalized growth,"locus YPL256C, strain CLN2, stronger effect = lower value",0.438 (active)
same,normalized growth,"locus YPR025C, strain CCL1, stronger effect = lower value",0.863 (active)
same,normalized growth,"locus YPR106W, strain ISR1, stronger effect = lower value",0.894
same,normalized growth,"locus YPR111W, strain DBF20, stronger effect = lower value",0.911
same,normalized growth,"strain NNK1, stronger effect = lower value",0.893
same,normalized growth,"strain TSCII, stronger effect = lower value",0.838 (active)
Oc1cc2c(cc1O)CN(C(=S)NCCc1ccc(Cl)cc1)CCC2,normalized growth,"locus YAL013W, strain DEP1, stronger effect = lower value",0.609 (active)
same,normalized growth,[1],1.09
same,normalized growth,[2],0.683 (active)
same,normalized growth,[3],0.656 (active)
same,normalized growth,[4],0.879
same,normalized growth,[5],1
same,normalized growth,"locus YGR078C, strain PAC10, stronger effect = lower value",0.995
same,normalized growth,"locus YGR229C, strain SMI1, stronger effect = lower value",0.128 (active)
same,normalized growth,"locus YJR075W, strain HOC1, stronger effect = lower value",0.718 (active)
same,normalized growth,"locus YMR263W, strain SAP30, stronger effect = lower value",0.994
same,normalized growth,"locus YNL128W, strain TEP1, stronger effect = lower value",0.975
same,normalized growth,[6],1
same,normalized growth,[7],0.98
same,normalized growth,[8],0.997
same,normalized growth,"locus YNL322C, strain KRE1, stronger effect = lower value",0.992
same,normalized growth,[9],0.897
O=C(O)C1CCNCC1,normalized growth,[1],1
same,normalized growth,[2],0.998
same,normalized growth,[3],1
same,normalized growth,[4],0.964
same,normalized growth,[5],0.995
same,normalized growth,"locus YNL153C, strain GIM3, stronger effect = lower value",1.01
same,normalized growth,[6],0.992
same,normalized growth,[7],0.992
same,normalized growth,[8],0.997
same,normalized growth,[9],1.01
same,normalized growth,"locus YPL055C, strain LGE1, stronger effect = lower value",1.01
